Pf Dd2 inh – blocks in vitro growth of P. falciparum Dd2; P. falciparum Dd2 growth, SYBR Green, 72 h; Potency, µM (doses to about 28.9 µM), without a hit: at the highest dose activity, negative = inhibition, hits mostly inhibitors; 120,000 tested, 4.3% active; AID 1347417; active = well fitted inhibition curve with a large enough effect;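 note: plate controls were DMSO vehicle for no effect and reference drug for full effect; nearly all actives have a fitted effect of over 65% in size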
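Readout: SYBR Green fluorescence, 485 nm excitation, 535 nm emission, after ~16 h lysis at 37C. Before that, Dd2-infected red cells (2.5% hematocrit) grew 72 h with compound, 29 uM top final concentration.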
Starred values were filed as active, the others as inactive; i = inactive; [ ] = remark or other dose. Many of the other results were omitted from the sample, so hits are more common in it than they were. Potency is the fitted concentration of half-maximal effect.

SMILES	Pf Dd2 inh
O=C(COc1ccc2nncn2n1)N1CCCC(c2ccn[nH]2)C1 (stereo not drawn)	14%
CCOc1ccc2c(n1)CCN(C(=O)Nc1ccccc1C)C2	18%
CCCNC(=O)c1ccc2c(c1)N(Cc1cccc(C)c1)C(=O)c1ccccc1S2	-6%
CCCC1c2nccn2CCCN1C(=O)CCc1c(C)noc1C (stereo not drawn)	-6%
O=C(NCC1CC1)c1nc2c(o1)CCN(Cc1cccc(O)c1)CC2	i
O=C(C1CCCN(c2cnn(Cc3ccccc3)c(=O)c2)C1)N1CCN(C2CCCCC2)CC1 (stereo not drawn)	-10%
COc1cccc([S+](=O)([O-])N2CCn3ncc(C(=O)Nc4ccc(Cl)cc4Cl)c3C2)c1	-15%
CCCn1cc(C(=O)N2CC[C@@](O)(COC)C(C)(C)C2)c(C)n1	2%
CCOC(=O)C[C@@H]1C[C@@H](C(C)C)[C@H](CNC(=O)c2ccc(C#N)cc2)C=C1C	i
COc1ccccc1NC(=O)c1sc2cccc(Cl)c2c1Cl	42%
OC1(CN2CCCCC2)CCN(Cc2cnc(-c3ccccn3)nc2)C1 (stereo not drawn)	-9%
Cc1ccc(-n2cc(CN3CCCCC3C(N)=O)c(-c3cccc(C)c3)n2)cc1 (stereo not drawn)	11µM*
CCCCC(=O)Nc1cc(NC(=O)C(C)NS(C)(=O)=O)ccc1OC (stereo not drawn)	-17%
COCC[C@]1(O)CCN(C(=O)CCCc2cccs2)C[C@H]1C	-13%
COc1cccc(NC(=O)CC2Oc3ccccc3NC2=O)c1 (stereo not drawn)	4%
Cc1nc(-c2cnccn2)n(CC(=O)Nc2ccc(F)c(Cl)c2)c(=O)c1C	-28%
CCCNC(=O)N(C1CCOCC1)C1CCN(C(=O)c2ccc(OC)nc2OC)CC1	i
Cc1ccc(C)c(NC(=O)N2CC=C(c3c[nH]c4ccccc34)CC2)c1	4µM*
COc1cc(-c2ccnc3nc(CCc4ccccc4)nn23)cc(OC)c1OC	11µM*
OCc1cccc(-c2ccc3ncc(Nc4ccc(OCCN5CCCC5)cc4)n3n2)c1	0.79µM*
Cc1cc(Cl)ccc1NC(=O)N1CCCC1c1nncn1-c1ccccc1 (stereo not drawn)	-6%
O=C(CC1CCN(C(=O)c2ccccc2F)C1)NCc1ccccc1 (stereo not drawn)	23%
COC1CCN(S(=O)(=O)N2C[C@H](c3ccc(C)o3)[C@@H](N)C2)CC1	11µM*
COc1ccc(Nc2nnc(-c3ccc(C)c(S(=O)(=O)NCc4nc5ccccc5[nH]4)c3)c3ccccc23)cc1	75%
O=C(Nc1cccc(-c2nnc3n2CCCC3)c1)c1ccccc1Cl	5.6µM*
SMILES	Pf Dd2 inh
COC1CCOC2(CCN(C(=O)Nc3cccc(C)c3)CC2)C1 (stereo not drawn)	18%
COc1ccc(C)cc1NC(=O)CC(=O)Nc1ccc2nc3n(c(=O)c2c1)CCCCC3	-13%
O=C(c1ccccc1)N1CCCCC1c1nc(-c2cccnn2)no1 (stereo not drawn)	-4%
Cc1ccccc1-c1nc(-c2c(C)noc2C)cc2cc(CO)oc12	-30%[44.1 µM]
CC1CCCCN1CCNC(=O)c1ccc(Cn2c(SCc3ccccc3)nc3cccnc32)cc1 (stereo not drawn)	5.6µM*
COCc1ccc2c(c1)c(OC(C)(C)C(=O)NC1CCC(O)CC1)nn2Cc1ccccc1 (stereo not drawn)	-16%
COc1cc(NC(=S)N[C@H]2CO[C@H]3[C@@H]2OC[C@@H]3n2nnnc2-c2cccc(OC)c2)cc(OC)c1	i
COCCNc1ncccc1-c1noc([C@@H]2CCCN2Cc2ccc(C(=O)O)cc2)n1	i
Cc1ccc2c(c1)N(CCC(=O)NCc1ccccc1Cl)C(=O)CO2	46%
COc1ccc(S(=O)(=O)N(CC(=O)NCCSc2ccc(C)cc2)c2ccc(C)cc2)cc1	-3%
C[S+](=O)([O-])c1ccc(-c2cc(-c3cccnc3)c3cncn3c2)cc1	i
NC(=O)[C@@H]1CN(C(=O)C2CCCC2)C[C@H]1COc1ccccc1	4%
Cc1ccc(C(=O)N2CCCCCCN(C)C(=O)[C@@H]3CCC[C@@H]32)cn1	-1%
COc1ccc(C(=O)N2CCC(c3nn(-c4ccc(Cl)cc4)c(=O)[nH]3)CC2)cc1	-14%
COCCC1(NC(=O)C2CC2)CCN(S(C)(=O)=O)CC1	23%
O=C(c1ccc(Cl)cc1)N1CC2(CCCN2Cc2ccc(Cl)cc2)Cc2ccccc21 (stereo not drawn)	10µM*
Cc1[nH]c2ccccc2c1C1(O)C(=O)N(Cc2ccc(Cl)cc2)c2ccccc21 (stereo not drawn)	i[5.79 µM]
COc1cccc(C(=O)NC2CCN(C(=O)c3cc4c(=O)[nH]c(C)cn4n3)CC2)c1	i
COC(=O)[C@@H](C)NC(=O)[C@H]1CN(C(=O)c2ccc(N(C)C)cc2)CCN1S(C)(=O)=O	28%
CCOC(=O)C1=C(C)N=C2SC=C(CC(=O)NCc3ccco3)N2C1c1ccccc1F (stereo not drawn)	-18%
CC(=O)N[C@H]1C[C@@H](Cc2cc(CN3CCCCC3)on2)C1(C)C	22µM*
COc1nccnc1NC1CCN(C(=O)Cc2cccs2)CC1	i[5.79 µM]
CCc1ccccc1OCC(=O)c1ccc2c(c1)N(CCCC(=O)NCC1CCCO1)C(=O)CO2 (stereo not drawn)	i
CCc1noc([C@@H]2CC(F)(F)CN2C(=O)c2ccc(F)cn2)n1	4%
CCOc1ccc(CN2C(=O)c3ccccc3Sc3ccc(C(=O)NCc4ccco4)cc32)cc1	5µM*
SMILES	Pf Dd2 inh
CCOc1ccc(N2CC(c3nc4ccccc4n3CCCOc3ccccc3)CC2=O)cc1 (stereo not drawn)	13µM*
COc1cccc(CN2CC3(C2)NC(=O)c2ccccc2O3)c1	-4%[44.1 µM]
CN1C[C@@H](NC(=O)c2ccccc2)C[C@H]1c1nc(-c2cnccn2)no1	-1%[44.1 µM]
Cc1nnnn1-c1cccc(-c2nc(Cc3cccs3)nn2CCO)c1	-2%
OCc1cccc(-c2ccc3ncc(Nc4cccc(F)c4)n3n2)c1	i
COc1ccc(C(=O)N2CCCC(Cc3ncc(C)n3Cc3ccc(F)cc3)C2)cn1 (stereo not drawn)	i
Cn1cc(C(O)c2nc(Nc3ccc(OC(F)(F)F)cc3)n[nH]2)cn1 (stereo not drawn)	-4%[44.1 µM]
CCc1ccc(C(=O)N2C[C@@H](COC)[C@H](c3nc(COC)no3)C2)cc1	i
O=C(NCCN1CCOCC1)C1CN(S(=O)(=O)c2ccccc2)CC12CCCCC2 (stereo not drawn)	4µM*
O=C(NCCN1CCOCC1)[C@H]1C[C@@H](O)[C@H](O)[C@@H]2N=C(Nc3ccc(-n4cccn4)cc3)S[C@@H]21	3%
CCOC(=O)C1CCN(c2c(C(=O)c3ccc(OC)cc3)cnc3ccccc23)CC1	8.9µM*
CN1CC(=O)N(C2CCCNC2)Cc2c1ncnc2N1CCCN(Cc2ccccc2)CC1 (stereo not drawn)	-7%
Fc1ccc(-c2cnc3n2C[C@H](CNCc2ccccc2Cl)OC3)cc1	-2%[44.1 µM]
Cc1ccc(CN2C(=O)NC3(CCN(C(=O)c4ccncc4)CC3)C2=O)cc1	8%
O=C(NC1CCc2n[nH]c(=O)n2CC1)c1ccoc1 (stereo not drawn)	24%
Cc1ccc(-n2ncc3c(NC4CCCCCC4)ncnc32)cc1Cl	i
Cc1ccc(CNC(=O)N2CCCCCCNC(=O)CC2)cc1	9%

From PubChem BioAssay
